# From PubChem BioAssay
# Tau FP inhib: tau fibrillization inhibition (FP). actives 0.39% (n = 280,000). Potency, µM (titrated, usually from 57.7 µM), for inactives: at the top dose activity, negative = inhibition, usual class: inhibitors. K18 P301L tau heparin fibrillization, Alexa594 FP, 6 h; also: nearly all actives have a fitted effect of over 55% in size
# Target sequence (P10636 561-689 P618L limits assumed): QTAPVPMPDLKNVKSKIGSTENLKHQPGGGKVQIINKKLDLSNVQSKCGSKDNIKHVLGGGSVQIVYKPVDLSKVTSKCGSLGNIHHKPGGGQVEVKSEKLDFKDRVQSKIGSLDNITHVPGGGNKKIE
#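 Human tau K18 […] P301L fragment, 15 uM unlabeled plus 0.24 uM Alexa 594-labeled tau (final), with compound and 20 uM heparin in 100 mM sodium acetate pH 7; 6 hr at 37 C, then Alexa 594 FP read.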
# Tau fibril ThT: inhibitors of human tau fibril formation, thioflavin T binding | P10636 | recombinant tau K18 P301L, heparin-induced fibrillization, ThT fluorescence | Potency, µM (titrated, usually from 57.4 µM), for the others: at the top dose activity, negative = inhibition, usual class: inhibitors | actives 2.1% (n = 270,000); also: nearly all actives have a fitted effect of over 55% in size
#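 Tau K18 P301L fragment (15 uM unlabeled plus 0.24 uM Alexa 594-labeled) in 100 mM sodium acetate pH 7 with compound, fibrillization induced by 20 uM heparin for 6 hr at 37 C. Thioflavin T (30 uM) added, fluorescence read after 1 hr (ex 450, em 510 nm).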
# Gal4-VP16 FLuc: Gal4-VP16 reporter inhibition counter-screen; Drosophila S2 Gal4-VP16 UAS-luciferase, luminescence, 20 h; Potency, µM (titrated, usually from 53.6 µM), inactives show at the highest dose activity, negative = inhibition, actives largely listed as inhibitors; actives 3.5% (n = 310,000);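 also: Gal4-VP16 expression switched on by copper sulfate through the metallothionein promoter; nearly all actives have a fitted effect of over 50% in size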
# Tau fluor counter: counter-screen for tau fibril formation inhibitors; actives 0.93% (n = 280,000); Potency, µM (series often up to 57.7 µM), for inactives: top-dose activity change, negative = decrease; AID 1463; tau K18 P301L (four-repeat tau fragment) Alexa594 fluorescence, heparin fibrillization; also: nearly all actives have a fitted effect of over 55% in size
#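 Human K18 P301L tau (15 uM unlabeled plus 0.24 uM Alexa 594-labeled, final) in 100 mM sodium acetate pH 7 was mixed with compound and 20 uM heparin and incubated 6 hr at 37 C.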
# RORg inh: inhibitors of mouse ROR gamma transcriptional activity. Drosophila S2 Gal4-RORgamma UAS-luciferase reporter, 20 h. Potency, µM (titrated, usually from 53.6 µM), for the others: at the top dose activity change, negative = inhibition, hits mostly inhibitors. actives 5.4% (n = 310,000). AID 2551; also: nearly all actives have a fitted effect of over 60% in size
# Target sequence (P51450 whole entry, looked up, the tested form may be a part): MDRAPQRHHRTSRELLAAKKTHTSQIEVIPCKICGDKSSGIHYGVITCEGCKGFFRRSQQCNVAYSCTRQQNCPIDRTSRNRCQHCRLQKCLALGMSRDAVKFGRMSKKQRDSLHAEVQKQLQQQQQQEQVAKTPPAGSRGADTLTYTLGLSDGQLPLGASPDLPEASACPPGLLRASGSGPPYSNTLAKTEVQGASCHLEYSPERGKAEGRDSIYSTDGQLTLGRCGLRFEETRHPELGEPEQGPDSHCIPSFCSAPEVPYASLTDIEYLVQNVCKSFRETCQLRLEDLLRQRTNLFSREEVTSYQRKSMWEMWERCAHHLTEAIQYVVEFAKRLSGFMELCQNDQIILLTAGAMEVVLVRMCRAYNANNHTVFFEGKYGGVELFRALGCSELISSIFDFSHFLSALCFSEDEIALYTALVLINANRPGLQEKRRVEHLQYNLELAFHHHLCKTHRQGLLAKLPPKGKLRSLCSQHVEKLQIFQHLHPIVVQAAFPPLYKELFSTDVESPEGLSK
#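 Drosophila S2 cells stably expressing Gal4-DBD/mouse RORγ fusion under metallothionein promoter plus UAS-luciferase; compound 1 h, then 700 uM CuSO4 induction for 20 h at ambient temperature; inhibition read as reduced luminescence.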
# Active calls of the source: *; ? = inconclusive; · = no result given; ! = a repeat was not active; [ ] = dose if it differs, or a comment. Hits are enriched below; roughly 7.3% of the tested compounds scored in any of these assays. Calls follow the shape of the dose curve; as a rule, active = well fitted curve in the direction sought with a large enough effect; inconclusive = small, poorly fitted or top-dose-only effect, or another doubt; inactive = no such curve, though single readings can be large; an effect the other way counts as inactive or inconclusive. % is scaled to controls: 0 for no effect and ±100 for the full control effect; potency is read from the fitted curve at half-maximal effect.
SMILES,Tau FP inhib,Tau fibril ThT,Gal4-VP16 FLuc,Tau fluor counter,RORg inh
COc1cc2c(cc1OC)-c1c(OC)c(OC)c(CO)c3c1C(C2)N(C)CC3 (configuration not stated),-3%,-3%,6%,-3%,2%
CCCCCn1c(=O)c(C(=O)Nc2ccccc2C)c(O)c2ccccc21,·,·,26%,·,-42%[1.91 µM]
CC(C)[C@]12O[C@H]1[C@@H]1O[C@]13[C@]1(O[C@H]1C[C@H]1C4=C(CC[C@@]13C)C(=O)OC4)[C@@H]2O,-3%,1%,0.4µM*,-3%,0.32µM*
COc1ccc2c(c1)c(C(=O)O)c(C)n2CC(C)C,6%,4%,-7%,-3%,19%
CC1(C)C(=O)C=C[C@@]2(C)C1CC(O)[C@]1(C)C2CC[C@@]2(C)C(c3ccoc3)OC(=O)C3O[C@]312 (some centres not stated),-12%,?,?,-10%,?
COc1ccccc1NC(=O)CCn1cnc2onc(-c3ccc(F)cc3)c2c1=O,-9%,-11%,·,?,·
Cc1ccc(C)c(N2CCN(c3ncnc4onc(C)c34)CC2)c1,-9%,?,·,-20%,·
CN1C(=O)/C(=C/C=C/c2ccco2)C(=O)NC1=S,?,·,-2%,?,-11%
CCCOc1ccc(N2C(=O)CC(N3CC=C(c4ccccc4)CC3)C2=O)cc1 (configuration not stated),?,32µM*,-4%,-20%,14%
COC(=O)/C(C)=C\CC12OC(C)(C)C3CC(C=C4C(=O)c5c(OC)c6c(c(CC=C(C)C)c5OC431)OC(C)(CCC=C(C)C)C=C6)C2=O (configuration not stated),?,28µM*,-1%,-22%,?
CC(C)CCNC(=O)c1c(N)n(Cc2ccc3c(c2)OCO3)c2nc3ccccc3nc12,?,?,-2%,?,-2%
Fc1ccccc1-c1n[nH]c(=S)n1Cc1ccccc1,·,·,11µM*,·,7.1µM*
Clc1ccccc1C(c1ccccc1)(c1ccccc1)n1cccn1,·,·,3%,·,2%
Oc1ccc2c3c1O[C@H]1c4oc5ccccc5c4C[C@]4(O)[C@H](C2)N(CC2CC2)CC[C@@]314,2%,-5%,-10%,-8%,2%
CC(=O)O[C@H]1C[C@H](O[C@H]2[C@@H](O)CC(O[C@H]3[C@@H](O)C[C@H](O[C@H]4CC[C@@]5(C)[C@H](CC[C@@H]6[C@@H]5CC[C@]5(C)[C@@H](C7=CC(=O)OC7)CC[C@]65O)C4)O[C@@H]3C)O[C@@H]2C)O[C@H](C)[C@H]1O[C@@H]1O[C@H](CO)[C@@H](O)[C@H](O)[C@H]1O (some centres not stated),·,·,5%,·,?
CN(C)c1ccc(/C=C/[N+](=O)[O-])cc1,-1%,10µM*,13µM*,?,11µM*
CNc1ccc2oc(C[C@@H]3OC4(CC[C@@H]3C)O[C@H]([C@@H](C)C(=O)c3ccc[nH]3)[C@H](C)C[C@H]4C)nc2c1C(=O)O (some centres not stated),?,32µM*,·,?,·
CC1=CC[C@@H]2[C@@H](C1)c1c(O)cc(CC#CCCCNS(C)(=O)=O)cc1OC2(C)C,9%,?,?,?,21%
Cc1cc(C)cc(N2C(=O)NC(=O)/C(=C/c3cccn3-c3ccc(Cl)cc3)C2=O)c1,-2%,?,11µM*,-23%,32µM*
O=C1C=CC[C@@H]2[C@H]3CCCN4CCC[C@@H](CN12)[C@@H]34,-4%,-4%,-2%,0%,-13%
COc1ccc(/C=C/C(=O)NC(=S)N2C[C@H]3C[C@H](C2)c2cccc(=O)n2C3)cc1,·,·,8%,·,-21%
c1ccc2c(c1)OCC(C1=NCCN1)O2 (configuration not stated),6%,?,-1%,-8%,16µM*!
CC1(C)C[C@H]2C=C(C=O)[C@]3(C=O)C[C@]3(C)[C@H]2C1,?,14µM*,1.1µM*,-26%,1.4µM*
O=C(Nc1ccc(Cl)c(C(F)(F)F)c1)c1ccc2c(c1)CCN2S(=O)(=O)c1ccccc1,?,10%,·,?,·
COc1ccc(-c2nc3ccccc3c(=O)n2-c2ccc(OC)cc2)cc1,-1%,-11%,7%,-9%,4%
SMILES,Tau FP inhib,Tau fibril ThT,Gal4-VP16 FLuc,Tau fluor counter,RORg inh
COc1ccc2o/c(=N\O)c(C(=O)Nc3ccc(C)cc3)cc2c1,-12%,16µM*,-6%,-24%,-12%
Fc1ccccc1CCNCc1cccc2ccccc12,-2%,11%,20µM*,9%,?
C=CCBr,·,·,7%,·,5%
Cc1cccc(N2C(=O)NC(=O)/C(=C\C=C\c3ccco3)C2=O)c1,?,10µM*,?,-5%,-117%
Clc1cccc(/C=N\Nc2nccs2)c1,15%,?,?,18µM*[quencher],11µM*
N#CC(C#N)=Cc1ccc(C=C(C#N)C#N)cc1,?,20µM*,?,-21%,?
CCCCn1c(=O)c(C(=O)NCc2ccncc2)c(O)c2ccccc21,5%,?,?,-11%,?
CCOC(=O)c1cccc(NC(=O)NCc2ccc3c(c2)CCN3C(=O)c2ccccc2)c1,?,-13%,·,?,·
C=CCN1C(=O)/C(=C/c2cc(C)n(-c3cccnc3)c2C)C(=O)NC1=S,?,22µM*,10%,-19%,12%
COc1ccc(N2C(=O)C(Cl)=C(N3CCN(Cc4ccccc4)CC3)C2=O)cc1,28µM*,25µM*,15%,-30%,?
CCCCn1c(=O)c(C(=O)NCc2ccccc2Cl)c(O)c2ccccc21,·,·,1%,·,16µM*
O=C1c2ccccc2C(=O)C1C(=O)C(c1ccccc1)c1ccccc1,·,·,8%,·,19%
COC(=O)c1cc(NC(=O)Cn2nc(-c3ccccc3)c3c(c2=O)CCCC3)cc(C(=O)OC)c1,?,1%,·,-26%,·
Cc1ccc(-c2cn3c(=S)[nH]nc3s2)cc1,1%,-19%,?,-17%,2.8µM*
Nc1ccc([N+](=O)[O-])cc1O,·,·,?,·,23%
COc1ccc2c(c1)c(CCN1CCOCC1)c(C)n2C(=O)c1cccc(Cl)c1Cl,-2%,-17%,-11%,-27%,-4%
CN(C(=O)Cc1ccc(Cl)c(Cl)c1)[C@H](CN1CCCC1)c1cccc(N=C=S)c1,?,-17%,?,?,32µM*
CC1O[C@@H](O[C@@H]2C(O)C[C@H](O[C@@H]3C(O)C[C@@H](OC4CC[C@@]5(C)C6CC[C@]7(C)C(C8=CC(=O)OC8)CC[C@@]7(O)C6CC[C@@H]5C4)OC3C)OC2C)CC(O)[C@H]1O (some centres not stated),3%,-22%,3%,-8%,3.2µM*
COc1ccc(-n2c(=S)[nH]c3c(sc(=S)n3-c3ccccc3)c2=O)c(OC)c1,?,32µM*,-4%,-18%,-21%
CC1CCN(S(=O)(=O)c2ccc(NN=C(C#N)C#N)cc2)CC1,-2%,14µM*,?,?,?
CCCCNC(=O)Oc1c(Br)cc2sc(=O)oc2c1Br,?,·,-7%,?,-3%
COc1cc(C2c3cc4c(c(O)c3CC3COC(=O)C32)OCO4)cc(OC)c1OC (configuration not stated),4%,-4%,-7%,-3%,-30%
CCCCn1c(O)c(/C(CC)=N/N2CCCCC2c2cccnc2)c(=O)[nH]c1=S (configuration not stated),3%,-10%,?,-8%,?
C[C@]12C/C(=C/O)C(=O)C[C@@H]1CC[C@@H]1[C@@H]2CC[C@@]2(C)[C@H]1CC[C@]2(C)O,·,·,-13%,·,-17%
COc1ccc(S(=O)(=O)NCCc2sc3nc(-c4ccc(C)cc4)nn3c2C)cc1F,?,1%,·,-25%,·
Cc1cccc(-n2c(=S)[nH]c3ccccc3c2=O)n1,0%,1%,?,1%,13µM*
